PubChem BioAssay AID540275 (National Center for Advancing Translational Sciences (NCATS), 2011)
About 620 (0.19%) of roughly 320,000 compounds were called active. Another 6% or so got no clear call; they are omitted. For the sample, actives were picked, then their nearest neighbours and some compounds at random. Values without a mark were called inactive. No stated cut-off is given here; in the data, active means activation above about 80%; inconclusive means between about 30% and that limit; inactive means weaker than that.

Each molecule was assayed against Transient receptor potential cation channel subfamily V member 1 (Homo sapiens) (UniProt Q8NER1) (assay: HTS Assay for Compounds that Act as Agonists of the Vanilloid Receptor 1). Conditions: TRPV1-expressing cells, Fluo-8 calcium influx, agonist mode; at 8.33 µM; hits give high values.
Description: The transient receptor potential ion channel, family V, number 1, (TRPV1) is one of the most important molecular transducers of painful stimuli and a potential target for analgesic drug development. Although recent clinical trials with orthosteric antagonists have not produced a successful drug because of a hyperthermia side effect and their tendency to block thermal noxious pain, this ion channel is undeniably well placed in the pain pathway, and the idea of blocking pain signals before they enter the CNS is an excellent concept and of proven efficacy when TRPV1 agonists are used. We propose a new approach involving allosteric modulation to impose an activity-dependent constraint within the context of inflammation and tissue damage that would alter the responsiveness of the channel in a way that an orthosteric vanilloid antagonist cannot achieve. We believe that the allosteric modulator approach has not been explored for this target. The main goal of this proposal is to identify additional, new, potent allosteric modulators of TRPV1 that can be used to investigate TRPV1 function. Our recent report provides evidence of proof of concept, but the compounds are just at the edge of utility in terms of potency. […] The question of whether they can be used as analgesic agents is complex, but if suitable compounds are identified then testing for analgesic properties will be conducted. NIH Chemical Genomics Center [NCGC] NIH Molecular Libraries Probe Centers Network [MLPCN] MLPCN Grant: MH089480-1A1 Assay Submitter (PI): Michael Iadarola, National Institute of Dental and Cranofacial Research
Upon TRPV1 activation in TRPV1 cells, the channel opens and extracellular cations flow through the channel into the cytosol. A calcium binding dye (Fluo-8) becomes fluorescent when bound to calcium. This dye is pre-loaded into cells and is used as a marker for calcium influx. The amount of accumulated calcium is precisely quantified using the FDSS kinetic reader and the calcium dye. For the HTS assay, freshly prepared cells are plated at a density of 2000/well in 3 ul medium in 1536-well plates and cultured overnight at 35.5C. Cells will be loaded with 1 ul of the homogeneous calcium dye (ABD Bioquest) at room temperature for 40 to 90 minutes. Plates will be loaded into the FDSS kinetic reader and a 1 sec / cycle for 10 second baseline signal will be measured. Compound library will then be added with a pintool at 23 nl and measured kinetically for 3 minutes. This portion of the read is considered the agonist portion of the screen. Following the 3 minutes of incubation, an on board pipettor will deliver 1 ul of capsaicin for a final concentration equal to the EC20. Signal will be measured kinetically for an additional 2 minutes. This portion of the read is considered the allosteric enhancer portion of the screen. The FDSS reader has a standard filter set capable of measuring calcium bound Fluo-8 (ex=480 and em=520 nm).
Further: 0% is about no effect.

Chain of Transient receptor potential cation channel subfamily V member 1 (Homo sapiens) (Q8NER1 whole entry, looked up): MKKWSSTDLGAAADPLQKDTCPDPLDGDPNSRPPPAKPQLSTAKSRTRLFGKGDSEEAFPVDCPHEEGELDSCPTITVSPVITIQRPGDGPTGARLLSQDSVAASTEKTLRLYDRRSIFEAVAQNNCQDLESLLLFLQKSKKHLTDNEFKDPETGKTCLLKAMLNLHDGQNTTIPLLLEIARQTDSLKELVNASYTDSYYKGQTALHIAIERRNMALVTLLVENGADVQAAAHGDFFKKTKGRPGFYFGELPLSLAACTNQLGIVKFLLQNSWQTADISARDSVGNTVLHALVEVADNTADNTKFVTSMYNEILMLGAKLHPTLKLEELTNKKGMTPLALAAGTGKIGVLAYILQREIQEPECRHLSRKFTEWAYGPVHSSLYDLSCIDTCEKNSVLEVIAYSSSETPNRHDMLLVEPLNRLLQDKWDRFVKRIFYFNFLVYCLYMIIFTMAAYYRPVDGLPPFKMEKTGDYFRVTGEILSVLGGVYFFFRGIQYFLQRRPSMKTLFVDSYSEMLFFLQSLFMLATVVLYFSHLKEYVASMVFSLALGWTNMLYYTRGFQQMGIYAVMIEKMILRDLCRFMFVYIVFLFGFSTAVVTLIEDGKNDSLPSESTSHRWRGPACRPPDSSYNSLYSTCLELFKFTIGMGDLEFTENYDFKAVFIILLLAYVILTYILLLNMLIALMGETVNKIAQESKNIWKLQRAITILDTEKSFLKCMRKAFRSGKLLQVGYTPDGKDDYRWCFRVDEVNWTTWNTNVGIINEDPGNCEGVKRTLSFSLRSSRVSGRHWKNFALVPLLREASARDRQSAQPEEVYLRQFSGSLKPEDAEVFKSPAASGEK

Row | Structure (SMILES) | activation
1 | CCn1c(=O)c(=O)n(CC)c2cc(N3CCCCC3)c(NC(=O)c3ccc(Cl)cc3)cc21 | -4.74%
2 | COc1ccccc1C(CNC(=O)c1cccc(S(=O)(=O)Nc2ccc(F)cc2)c1)N(C)C (stereo not drawn) | 1.81%
3 | COC(=O)c1cc(Oc2ccc(S(=O)(=O)N3CCOCC3)cc2[N+](=O)[O-])cc(C(=O)OC)c1 | -0.765%
4 | Oc1ccc(Cl)cc1C1C=C(c2ccc3c(c2)OCO3)NC(c2ccc(F)c(Br)c2)N1 (stereo not drawn) | 6.1%
5 | Cc1cc2nc3c(=O)n(Cc4ccccc4)c(=O)[nH]c3nc2cc1N | 90.7% (active)
6 | COc1ccc(C(=O)OCC(=O)c2cc(C)n(CC3CCCO3)c2C)cc1[N+](=O)[O-] (stereo not drawn) | -3.97%
7 | Cc1sc2ncnc(N3CCC(C(=O)Nc4ccc(F)cc4Cl)CC3)c2c1C | 1.84%
8 | COc1ccc(NC(=O)COC(=O)c2n[nH]c3ccccc23)c(OC)c1 | 2.58%
9 | CN(C)C(=O)c1ccc(NC(=O)COC(=O)c2cc3c(s2)CCCCC3)cc1 | 1.68%
10 | CSc1ccc(Cl)c(C(=O)OCC(=O)N2CCNC2=O)c1 | 5.56%
11 | O=C1/C(=C\c2ccsc2)NC(=S)N1c1ccccc1 | 2.57%
12 | COc1ccc(NC(=O)CC2SC(N3CCCCC3)=NC2=O)cc1OC (stereo not drawn) | 1.55%
13 | CC(NC(=O)COC(=O)c1ccc(Cl)cc1O)c1ccc(F)cc1 (stereo not drawn) | 96.5% (active)
14 | CCN(CC)c1ccc(NC(=O)c2ccc(Cl)nc2)cc1 | 82% (active)
15 | COC(=O)[C@]1(C)CCC[C@@]2(C)C3CC[C@]4(OC(C)=O)C[C@@]3(CCC21)CC4=NO (stereo partly drawn) | 19.3%
16 | Cc1cccc(Nc2nnc(SCC(=O)c3c(N)n(C4CC4)c(=O)[nH]c3=O)s2)c1C | -1.01%
17 | O=C(Nc1ccncc1)c1cc(-c2ccccn2)nc2ccc(Br)cc12 | 0.349%
18 | COc1ccc(CCn2c(=N)c(C(=O)NCC3CCCO3)cc3c(=O)n4cccc(C)c4nc32)cc1OC (stereo not drawn) | 4.61%
19 | CCC(C)(C)c1ccc(OCC(=O)N(C)C)c(C(C)(C)CC)c1 | 81.1% (active)
20 | Cc1ccc(S(=O)(=O)N(C)C)cc1NC(=O)CN1c2cccc3cccc(c23)S1(=O)=O | -5.6%

Row | Structure (SMILES) | activation
21 | Cc1nc2c(c(=O)n1Cc1ccco1)c1nc3ccccc3nc1n2Cc1ccccc1 | 1.97%
22 | CC1(C)O[C@@H]2[C@H](O1)[C@@H](COS(=O)(=O)O)O[C@H]2n1ccc(=O)[nH]c1=O | -5.53%
23 | Cc1cc(C)n2nc(C(=O)Nc3cccc(S(=O)(=O)N4CCOCC4)c3)nc2n1 | 0.0473%
24 | COc1ccc(Cl)cc1NC(=O)CCN1CCOCC1 | -0.647%
25 | COC(=O)c1ccc(CSc2ccc(S(=O)(=O)N3CCCCC3)cn2)cc1 | 6.26%
26 | CN(CC(=O)Nc1ccc(Cl)cc1)C(=O)c1ccc(COc2ccccc2)cc1 | 3.35%
27 | O=S(=O)(c1cccs1)N1CCN(CCOc2ccccc2)CC1 | 10.7%
28 | O=C(CSc1ccccc1)Nc1cccc(S(=O)(=O)N2CCCCC2)c1 | 21.4%
29 | Cc1ccc(C(=O)NCCNC(=O)c2ccccc2)cc1 | 12.5%
30 | COc1ccc(OC)c(/C=N/NC(=O)c2ccc[n+](CC(=O)c3ccccc3)c2)c1 | -2.79%
31 | CN(C)c1ccc(/C=C2\NC(=S)N(Cc3ccccc3)C2=O)cc1 | 82.1% (active)
32 | CCOC(=O)c1sc(N)c(C#N)c1COC(=O)C1=COCCO1 | -7.68%
33 | COc1cc(OC)cc(-c2c(-c3cccs3)c3cc(-c4ccc(OC)cc4F)ccc3n2C)c1 | -2.36%
34 | CCC1CCC2(CC1)NC(=O)N(CC(=O)Nc1ccc(OC)cc1)C2=O (stereo not drawn) | 9.09%
35 | Cc1ccc2ccc3c(c2n1)NS(=O)(=O)c1ccccc1-3 | -1.69%
36 | COc1cccc(-n2c(SCC(=O)NC3CCS(=O)(=O)C3)nc3ccccc3c2=O)c1 (stereo not drawn) | -0.844%
37 | CCCC(NCC(=O)Nc1ccccc1C(=O)NC1CC1)c1ccccc1 (stereo not drawn) | 21.8%
38 | C=C1CCC(N(O)c2cc(C)on2)C(=C)CCC2C1CC2(C)C (stereo not drawn) | 13.2%
39 | NC(=O)NC(CC(=O)NNC(=O)c1ccccn1)c1ccc(Cl)cc1 (stereo not drawn) | 0.614%
40 | Cc1ccc(O)c(CNc2nc3ccccc3n2C)c1 | 1.21%

Row | Structure (SMILES) | activation
41 | COc1ccccc1Nc1cc(C(=O)NCCCN(C)C2CCCCC2)c2ccccc2n1 | 5.29%
42 | Cc1c(/C=N\NC(=O)c2cc3ccccc3o2)c2ccccc2n1C | -1.62%
43 | N#Cc1ccc(OCC(=O)NC(=O)NC2CCS(=O)(=O)C2)cc1 (stereo not drawn) | -0.359%
44 | O=C(/C=C/c1ccc(Cl)c([N+](=O)[O-])c1)c1cccnc1 | -3.27%
45 | Nc1cc(N)nc(SCC(=O)Nc2cccc(S(=O)(=O)N3CCCCC3)c2)n1 | 1.32%
46 | O=C(NCC(=O)N1CCCCCCC1)c1ccccc1Cl | 4.74%
47 | Cc1cccc(OCCC(=O)OCc2csc(CC(=O)Nc3ccccc3C)n2)c1 | 14.6%
48 | CCOc1ccc(CCNC(=O)Nc2ccccc2)cc1OCC | 91.3% (active)
49 | CC(OC(=O)Cc1ccc(F)cc1)C(=O)N1CCc2ccccc21 (stereo not drawn) | 16.3%
50 | CC1CCN(C2=NC(=O)/C(=C/c3ccc(O)cc3)S2)CC1 | 2.66%
51 | CCOc1ccc(OCC(=O)OC(C)C(=O)NC2CCCCC2C)cc1 (stereo not drawn) | 11.7%
52 | O=C(CSc1nnc(CN2CCCC2)n1-c1ccc(F)cc1)c1ccc2c(c1)OCO2 | 4.88%
53 | O=C(c1ccc(Cl)c(S(=O)(=O)N2CCCCCC2)c1)N1CCN(c2ccc(O)cc2)CC1 | 13.5%
54 | Cc1ccc(NC(=O)c2cccc(S(=O)(=O)N3CCCc4ccccc43)c2)nc1 | 21.4%
55 | CC(C)CCN1CCC(C)(NC(=O)c2ccccc2)C1=O (stereo not drawn) | -3.6%
56 | O=C(N/N=C/c1cccc(Br)c1)c1ccc(N2CCCC2=O)cc1 | 14.1%
57 | Cc1cc(C)c(CN2CCN(C(=O)Cn3ccc(NC(=O)OCc4ccccc4)nc3=O)CC2)c(C)c1 | 1.97%
58 | CCOc1ccc(NC(=O)COC(=O)C2CCC(=O)N2)c([N+](=O)[O-])c1 (stereo not drawn) | 2.66%
